Potency data for 40 compounds are collected here from PubChem BioAssay (NCATS).

Records with an inconclusive call do not appear. Where a call stands in place of a potency, no number is given. Calls of active or inactive are those of the source. Calls follow the shape of the dose curve; as a rule, active = well fitted cell-killing curve with a large enough effect; inconclusive = small, poorly fitted or top-dose-only effect; inactive = flat fitted curve, though single readings scatter.
Potency is read from the fitted curve at half-maximal effect.

The experiment can be described thus: Quantitative highthroughput screen to assess conditional lethalithy of NOMO1 cells grown in RPMI1640 with untreated serum (RPMI+s) (AID 1963876). Also: nearly all actives have a fitted effect of over 35% in size. The conditions noted are these: NOMO1 AML cells in RPMI+serum, CellTiter-Glo viability, 48 h; series mostly up to 45.8 µM. The text has this: Assay Provider: Jason Cantor Ph.D.
Department of Biochemistry
University of Wisconsin-Madison, Madison, WI, USA
Chemical screening studies have identified drug sensitivities across hundreds of cancer cell lines but most putative therapeutics fail to translate. Discovery and development of drug candidates in models that more accurately reflect nutrient levels in human blood is a major challenge. Here we performed high-throughput screens in conventional versus Human Plasma-Like Medium (HPLM) to identify compounds that were "missed" when screening using the artificial culture condition. Sets of conditional anticancer compounds spanned phases of clinical development and included non-oncology drugs were assessed. […] We also traced conditional phenotypes for several chemotherapeutics to availability of HPLM-specific metabolites and confirmed others for compounds whose reported targets are encoded by nonessential genes. Our findings establish generalizable strategies for exploiting conditional lethality in HPLM to reveal therapeutic candidates and mechanisms of action in cancer cells.
Described herein are the results of each viability screens against three cell lines: NOMO1 (an acute myeloid leukemia cell line); P12-Ichikawa (a T-cell acute lymphoblastic leukemia); and SEM (a B-cell ALL). Each assay was screened using 3 different cell culture media: homemade human plasma-Like medium with 10% dialyzed fetal bovine serum (HPLM+ds); RPMI1640 with 10% untreated FBS and 5mM glucose (RPMI+s); and RPMI1640 with 10% dialyzed fetal bovine serum and 5 mM glucose (RPMI+ds).
PROTOCOL TABLE (as described by Inglese J, Shamu CE and Guy RK. 2007)
SEQUENCE No. (e.g., 1, 2, 3, etc.); […] (e.g., Cells, Incubation, Reagent, etc.); VALUE and DESCRIPTION.
1; Cells; 5 uL; white, solid bottom 1536-well Greiner assay plate.
2; Compounds; 23 nL; Kalypsis pin tool (Wako USA) equipped with a 1536-well pin head to transfer to the assay plates.
3; Incubation; 48 hours; 37C incubation.
4; Reagent; 3 uL; CellTiter Glo (Promega).
5; Incubation; 5 min, room temperature
6; Detection; Luminescence, Viewlux PerkinElmer.
NOTES (numbers refer to Sequence numbers above)
1. Briefly, 5 ul of cell reagent was dispensed using a Multidrop Combi Dispenser. The NOMO1 and SEM cells were plated at 500 cells/well and the P12-Ichikawa line at 1000 cells/well.
2. After seeding the cells, 23 nL of MIPE 4.1 library compounds (in DMSO) were added to each plate using a Kalypsys 1536 Pintool dispenser. Bortezomib at final concentration of […] and DMSO were added to each plate as positive and negative controls respectively. For each screen, MIPE 4.1 compounds were added over an eleven-point concentration range […] in 3-fold dilutions.
3. Each plate was covered with a stainless steel gasketed lid to prevent evaporation and incubated for 48 hour at 37C, 95% relative humidity, and 5% CO2.
4-5. Three microliter CellTilter-GloTM luminescent substrate mix (Promega) reagent was added to the assay plate and incubated at room temperature for 5 min.
6. The luminescence signal was measured using a ViewLux (PerkinElmer) multiplate reader with a 2 second exposure time per plate. Data for each compound were normalized as percent viability such that measurements for DMSO and the empty well controls in each plate were defined as 100% and 0%, respectively.
As to `O=[N+]([O-])c1ncc[nH]1`, the Potency result was “inactive”.

As to `C[C@@H]1[C@H](O)[C@@H](C)C=CC=CCCC=CC=CC=CC=C[C@H](O[C@H]2O[C@@H](C)[C@H](O)[C@@H](N)[C@@H]2O)CC2O[C@](O)(C[C@@H](O)[C@H](O)CC[C@@H](O)C[C@@H](O)C[C@@H](O)CC(=O)O[C@H]1C)C[C@H](O)[C@H]2C(=O)O`, the Potency entry is “inactive”.

For the compound `C=C[C@@H]1CN2CCC1C[C@H]2[C@H](O)c1ccnc2ccccc12` (stereo not given in full), the Potency entry was “inactive”.

In the case of `CC(C)[C@]12O[C@@H]1[C@@H]1O[C@]13[C@]1(O[C@H]1C[C@@H]1C4=C(CC[C@@]13C)C(=O)OC4)[C@H]2O`, the Potency was 1.2 nM (active).

On to `CCNC(=O)C[C@@H]1N=C(c2ccc(Cl)cc2)c2cc(OC)ccc2-n2c(C)nnc21`, for which the Potency was 9350 nM (active).

`Oc1ccc2c3c1O[C@H]1c4[nH]c5c(c4C[C@@]4(O)[C@@H](C2)N(CC2CC2)CC[C@]314)C[C@@]1(O)[C@H]2Cc3ccc(O)c4c3[C@@]1(CCN2CC1CC1)[C@H]5O4`: the Potency entry is “inactive”.

In the case of `CN1C(=O)COc2c(C(=O)NC3CN4CCC3CC4)cc(Cl)cc21` (stereo not given), the Potency result was “inactive”.

On to `CN(C)CCc1ccc(O)cc1`, for which the Potency result was “inactive”.

Consider `CCOC(=O)c1c(C(C#N)=CN)c2ccc(Cl)c(Cl)c2n1C`, for which the Potency result was “inactive”.

Take `C[C@@H]1CC[C@H]2[C@@H](C)C(=O)O[C@@H]3O[C@@]4(C)CC[C@H]1[C@]32OO4`: the Potency entry was “inactive”.

`CCOC(=O)c1cncn1[C@H](C)c1ccccc1`: the Potency entry was “inactive”.

Turning to `C[C@]12CC[C@H]3[C@@H](CCC4=CC(=O)CC[C@@]43C)[C@H]1CC[C@H]2O`, the Potency result was “inactive”.

`O=c1[nH]c2ccc(Cl)cc2c(N[C@@H]2CN3CCC2CC3)c1-c1nc2ccccc2[nH]1`: the Potency is 132 nM (active).

Consider `c1cc2c(cc1[C@H]1OC[C@H]3[C@H]1CO[C@H]3c1ccc3c(c1)OCO3)OCO2`, for which the Potency result was “inactive”.

For the compound `C[C@]12COC(=O)C[C@@H]1CC[C@@H]1[C@H]2CC[C@@]2(C)[C@H]1CC[C@]2(C)O`, the Potency entry is “inactive”.

For the compound `c1ccc(CCCN2CCN(CCOC(c3ccccc3)c3ccccc3)CC2)cc1`, the Potency entry is “inactive”.

Take `CC1=C2C[C@@H]3[C@@H](CC=C4C[C@@H](O)CC[C@@]43C)[C@@H]2CC[C@]12O[C@H]1C[C@H](C)CN[C@H]1[C@H]2C`: the Potency result was “inactive”.

With `O=C1CC[C@@]2(O)[C@H]3Cc4ccc(O)c5c4[C@@]2(CCN3CC2CC2)[C@H]1O5`, the Potency was 7430 nM (active).

As to `C[C@]12CC[C@H]3[C@@H](CCC4=CC(=O)CC[C@@]43C)[C@H]1CC[C@H]2OC(=O)CCC1CCCC1`, the Potency entry was “inactive”.

For the compound `CN1CCN(c2ccc([N+](=O)[O-])c3no[n+]([O-])c23)CC1`, the Potency entry was “inactive”.

Turning to `Cc1cc(SCc2sc(-c3ccc(C(F)(F)F)c(F)c3)nc2C)ccc1OCC(=O)O`, the Potency result was “inactive”.

As to `COCC1(CO)C(=O)C2CCN1CC2` (stereo not given), the Potency was 20900 nM (active).

For `CNC(=O)c1ccc(N2C(=S)N(c3ccc(C#N)c(C(F)(F)F)c3)C(=O)C23CCC3)cc1F`, the Potency entry is “inactive”.

For the compound `O=C(O)c1nn(Cc2ccc(Cl)cc2Cl)c2ccccc12`, the Potency result is “inactive”.

As for `COc1ccc2c(c1)[C@]13CCCCC1C(C2)N(C)CC3` (stereo not given in full), the Potency result is “inactive”.

In the case of `COC[C@H]1OC(=O)c2coc3c2[C@@]1(C)C1=C(C3=O)[C@@H]2CC[C@H](O)[C@@]2(C)C[C@@H]1OC(C)=O`, the Potency entry is “inactive”.

For the compound `CC=C(C)C(=O)O[C@H]1C(C)=C2[C@@H]3OC(=O)[C@@](C)(O)[C@@]3(O)[C@@H](OC(=O)CCC)C[C@](C)(OC(C)=O)[C@@H]2[C@@H]1OC(=O)CCCCCCC`, the Potency was 93.5 nM (active).

`C=C1C[C@H]2[C@H]3CCC(=O)[C@@]3(C)CC[C@@H]2[C@@]2(C)C=CC(=O)C=C12`: the Potency entry is “inactive”.

In the case of `COC1=CC(C)=C[C@@H](C)[C@@H](O)[C@@H](C)CC(C)=CC=C[C@H](OC)[C@H]([C@@H](C)[C@@H](O)[C@H](C)[C@@]2(O)C[C@@H](O)[C@H](C)[C@@H](C(C)C)O2)OC1=O`, the Potency was 105 nM (active).

As for `CC1=C(O)C(=O)C=C2C1=CC=C1[C@@]2(C)CC[C@@]2(C)[C@@H]3C[C@](C)(C(=O)O)CC[C@]3(C)CC[C@]12C`, the Potency is 3720 nM (active).

Take `CCCC(C)(COC(N)=O)COC(=O)NC(C)C` (stereo not given): the Potency entry was “inactive”.

In the case of `CC(C)C[C@H](CN)CC(=O)O`, the Potency result was “inactive”.

Consider `C=C(C)[C@H]1Cc2c(ccc3c2O[C@@H]2COc4cc(OC)c(OC)cc4[C@@H]2C3=O)O1`, for which the Potency was 5260 nM (active).

Regarding `C[C@H]([C@H](O)CCC(C)(C)O)[C@H]1CC[C@@]2(O)C3=CC(=O)[C@@H]4C[C@@H](O)[C@@H](O)C[C@]4(C)[C@@H]3CC[C@]12C`, the Potency result was “inactive”.

With `CC(=O)Nc1ccc(OC[C@](C)(O)C(=O)Nc2ccc([N+](=O)[O-])c(C(F)(F)F)c2)cc1`, the Potency entry was “inactive”.

For the compound `CC(=CCCC1=CCC(C2=CC(=O)OC2O)OC1O)CCC1=C(C)CCCC1(C)C` (stereo not given), the Potency result is “inactive”.

Turning to `C[C@H]1CCCC=CC2C[C@H](O)C[C@@H]2[C@H](O)C=CC(=O)O1` (stereo not given in full), the Potency entry is “inactive”.

Regarding `CC[C@@]1(O)C(=O)OCc2c1cc1n(c2=O)Cc2cc3ccccc3nc2-1`, the Potency is 74.3 nM (active).

As for `CC(C)(C)c1cc(C=C(C#N)C#N)cc(Br)c1O`, the Potency result was “inactive”.

`Cc1nc(-c2ccc(-c3ccc(C(=O)N4CCc5cc6c(cc54)C4(CCN(C)CC4)CO6)cc3)c(C)c2)no1`: the Potency entry is “inactive”.
